Only some compounds are listed: those with a hit (about 19% of all), similar ones and a draw of the others.
IL1B secr inh: inflammasome signaling inhibition, IL-1 beta readout; THP-1 LPS/ATP IL-1B secretion, AlphaLISA, 16 h; hits give low values; activity change, % at 57.5 µM; actives 4.7% (n = 360,000); AID 743279; in the data active = activity change below about -50%; inconclusive = mostly about -30% to -49%
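THP-1 cells pretreated 1 hr with compounds (up to 57.5 uM final), then stimulated with LPS (250 ng/mL final) plus ATP (1.25 mM final); secreted IL-1B measured by AlphaLISA after 16 hr, decreased signal indicating inhibition.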
TDP1 cell CPT: DT40-hTDP1 cell growth loss with CPT. chicken DT40 Tdp1-/-;hTDP1 cells + 20 nM CPT, ATP luminescence, 48 h. Potency, µM (doses to about 46.2 µM), without a hit: at the highest dose activity change, negative = growth inhibition, usual class: inhibitors. actives 12% (n = 420,000); note: potency is the fitted concentration of half-maximal effect; nearly all actives have a fitted effect of over 55% in size
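Chicken DT40 Tdp1-/- cells complemented with human TDP1, 400 cells/well, exposed to compounds plus 20 nM camptothecin for at least 48 h at 37 C; viability read as ATP content by CellTiter-Glo luminescence.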
HT1080NT lethal: kills 2HG-producing HT-1080-NT fibrosarcoma cells; actives 1.6% (n = 360,000); HT-1080-NT fibrosarcoma viability, CellTiter-Glo ATP luminescence, 48 h; Potency, µM (doses to about 46.1 µM), for inactives: top-dose activity, negative = less viability, usual class: cytotoxic;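 note: NT is the 2HG producing partner of a matched IDH1 knockdown line; potency is the fitted concentration of half-maximal effect; 0% = DMSO-treated cells and -100% = media-only wells without cells; nearly all actives have a fitted effect of over 55% in size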
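Viability of the 2HG-overproducing fibrosarcoma line after 48 hours of compound exposure at 37 degrees C was determined by luminescence with CellTiter-Glo, and concentration-effect curves were then fitted and categorized.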
TDP1 cell noCPT: qHTS for Inhibitors of human tyrosyl-DNA phosphodiesterase 1 (TDP1): qHTS in cells in absence of CPT | DT40 Tdp1-/- hTDP1 cells, no CPT, ATP luminescence, 48 h | AID 686978, 2013 | actives 15% (n = 420,000) | Potency, µM (series often up to 46.2 µM), for the others: at the highest dose activity change, negative = growth inhibition, most hits filed as inhibitors; note: potency is the fitted concentration of half-maximal effect; nearly all actives have a fitted effect of over 55% in size
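A cellular qHTS used chicken DT40 cells lacking endogenous Tdp1 but carrying stably transfected human TDP1. Compounds were applied without camptothecin, and cell growth kinetics were judged by ATP-dependent luminescence after ≥48 hr.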
HT1080 IDH1KD tx: HT-1080 IDH1 knockdown cell toxicity (counter line); actives 2% (n = 360,000); Potency, µM (series often up to 46.1 µM), for the others: top-dose activity, negative = toxicity, actives largely listed as cytotoxic; HT-1080 IDH1 knockdown viability, ATP luminescence, 48 h; AID 686971;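 note: potency is the fitted concentration of half-maximal effect; 0% = DMSO wells and -100% = cell-free medium wells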
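In this qHTS, HT-1080 cells depleted of IDH1 are exposed for 48 h at 37 °C to compound titrations. Toxicity is scored from CellTiter-Glo luminescence, with DMSO as full viability and medium alone as none.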
Numbers without * were called inactive; ? = inconclusive; . = no result given. Unless noted, calls come from the whole dose curve; as a rule, active = well fitted curve in the direction sought with a large enough effect; inconclusive = small, poorly fitted or top-dose-only effect, or another doubt; inactive = no such curve, though single readings can be large; an effect the other way counts as inactive or inconclusive. Unless noted, % is set by controls: 0 for no effect and ±100 for the full control effect.

SMILES | IL1B secr inh | TDP1 cell CPT | HT1080NT lethal | TDP1 cell noCPT | HT1080 IDH1KD tx
O=C(c1ccccc1)C1OC1C(=O)c1ccccc1 (centres undefined) | -95.7* | 4.11µM* | ? | 6.51µM* | ?
c1ccc2c(c1)ncc1nncn12 | . | -6.2% | . | -19.7% | .
O=C(N/N=C/c1ccc([N+](=O)[O-])o1)c1cn(-c2ccccc2)nc1-c1ccccc1 | 24.7 | ? | -13.3% | 6.51µM* | -4.2%
CC1(C(=O)NS(=O)(=O)c2cccc(OC(F)F)c2)CCN1C(=O)c1cccc(F)c1 (centres undefined) | 24.6 | -16.0% | 16.2% | -12.6% | 4.2%
Cc1cc2nc(/N=C(\N)NC(=O)C(C)C)nc(C)c2cc1C | -93.5* | ? | -25.2% | ? | -15.4%
O=C(N/N=C\C=C\c1ccc2c(c1)OCO2)c1ccc(F)cc1 | -16.4 | 27.2% | -16.0% | -20.0% | -7.4%
O=c1c2cc(NC(=S)N3CCC(N4CCCCC4)CC3)ccc2nc2n1CCCCC2 | 5.3 | 4.6% | ? | -3.7% | -24.5%
COc1ccccc1NC(=O)CSc1nc(O)c(C/C=C/c2ccccc2)c(=O)[nH]1 | . | -6.1% | . | -17.9% | .
CCCCc1cc(=O)oc2cc(OC(C)C(=O)NCC3CCC(C(=O)O)CC3)c(Cl)cc12 (centres undefined) | 5.2 | -23.0% | -0.2% | -20.1% | -8.4%
O=C(COC(=O)C12CC3CC(CC(O)(C3)C1)C2)Nc1ccc(Cl)c(S(=O)(=O)N2CCOCC2)c1 | -18.7 | 29.1µM* | -4.7% | ? | -2.3%
COc1ccc2oc(-c3ccc(O)cc3)cc(=O)c2c1 | . | ? | . | 26.6µM* | .
CC(C)(C)c1ccc(/C=C2\SC(=O)N(CCNC(=O)c3cccc(S(=O)(=O)N4CCOCC4)c3)C2=O)cc1 | -15.4 | 8.2µM* | -3.0% | 23.1µM* | -23.9%
COc1cc(CCC(=O)Nc2ccc(Cl)c(C(F)(F)F)c2)cc(OC)c1OC | -12.9 | 18.4µM* | 4.7% | 8.2µM* | 2.3%
COc1ccc(/C=N/Nc2nccnc2Cl)cc1 | -25.4 | 9.2µM* | 10µM* | 20.6µM* | 11.2µM*
COc1ccc(C2=NOC(Cn3nc(-c4ccccc4)cc3C(=O)NCc3ccccc3OC)C2)cc1 (centres undefined) | -22.7 | 11.6µM* | 1.2% | 10.3µM* | 9.2%
O=C(c1cc(-c2cccc(Br)c2)nc2ccccc12)N1CCCC1 | -2.0 | ? | 6.0% | -29.1% | 5.8%
NS(=O)(=O)c1ccc(CNS(=O)(=O)Cc2ccc(Cl)cc2)cc1 | 28.0 | 6.4% | 3.7% | -0.1% | 6.0%
Cc1ccc(NC(=O)CSc2nnc(-c3ccc([N+](=O)[O-])cc3)o2)c(C)c1 | . | -19.7% | . | -20.5% | .
O=c1/c(=C\c2cccnc2)sc2nc3ccccc3n12 | 19.1 | -11.1% | 23.6% | ? | 8.2%
CCCCC(OC(=O)CN1C(=O)COc2ccccc21)C(=O)NC1CCCCC1 (centres undefined) | -3.4 | -1.2% | -7.1% | 16.4µM* | 2.0%
C=CCn1c(SCC(=O)c2[nH]c(C)c(C(=O)OCC)c2C)nc2scc(-c3ccccc3)c2c1=O | 11.8 | 11.6µM* | -6.9% | 16.4µM* | 1.5%
Cc1ccc(/C=C/C(=O)Nc2cccc(S(=O)(=O)N3CCOCC3)c2)o1 | 7.6 | 23.1µM* | -20.0% | ? | -3.1%
CC(=O)Oc1cccc(C(=O)O)c1OC(C)=O | . | 9.4% | . | -5.4% | .
COc1ccc(-c2cc(=Nc3c(C)n(C)n(-c4ccccc4)c3=O)c3ccccc3o2)cc1 | -29.2 | ? | -6.3% | 20.6µM* | -20.9%
Cc1ccc(OCc2nc(C#N)c(N3CCN(Cc4ccccc4)CC3)o2)cc1 | -29.0 | 18.4µM* | 2.2% | ? | -26.8%
CC(=O)c1ccc(S(=O)(=O)NCc2ccc(C(=O)NCC(c3ccccc3)N(C)C)cc2)cc1 (centres undefined) | 7.3 | 1.2% | -3.8% | -12.0% | 5.0%
COc1ccc2nc(NC(=O)CCc3cc(OC)c(OC)c(OC)c3)sc2c1 | -62.7* | ? | -0.7% | 20.6µM* | -0.4%

Screens: PubChem BioAssay, National Center for Advancing Translational Sciences (NCATS)
